# Source: PMC7862700, “An all-to-all approach to the identification of sequence-specific readers for epigenetic DNA modifications on cytosine”
# Legend:
# Experiment in all cases: DAPPL (digital affinity profiling via proximity ligation, sequencing); 10 mM Tris-HCl pH 7.5, 50 mM NaCl, 1 mM DTT, 4% glycerol, room temperature, 30 min; GST-TFs on glutathione beads, 16-mer random dsDNA library, 0.1% formaldehyde crosslink after washing; high values mean tight binding
# [1] = biological target: T1, FLI1 (Homo sapiens, UniProt Q01543 1-452); settings: protein: recombinant; tags: N-terminal GST; dsDNA, one strand shown
# T1 sequence: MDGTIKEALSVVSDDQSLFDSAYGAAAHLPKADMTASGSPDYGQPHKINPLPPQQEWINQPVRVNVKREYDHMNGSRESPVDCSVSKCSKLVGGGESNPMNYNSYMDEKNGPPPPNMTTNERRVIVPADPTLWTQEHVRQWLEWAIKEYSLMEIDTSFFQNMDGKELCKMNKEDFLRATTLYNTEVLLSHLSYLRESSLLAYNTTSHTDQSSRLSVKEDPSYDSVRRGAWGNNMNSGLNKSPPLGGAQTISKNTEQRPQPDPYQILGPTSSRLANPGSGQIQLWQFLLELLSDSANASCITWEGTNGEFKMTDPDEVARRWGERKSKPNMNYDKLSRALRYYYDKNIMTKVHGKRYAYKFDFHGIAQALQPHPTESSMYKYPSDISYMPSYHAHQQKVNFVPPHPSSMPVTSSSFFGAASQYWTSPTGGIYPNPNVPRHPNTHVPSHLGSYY
# Summary of the method: (§1)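 GST fusions of human transcription factors were expressed in yeast and captured with glutathione beads. Once given DNA barcodes and pooled alongside a tag-only sample, they were incubated for 30 min at room temperature with 200 nmole of a random double-stranded 16-mer DNA library in Tris/NaCl/DTT/glycerol buffer, then washed, crosslinked (0.1% formaldehyde), proximity-ligated, PCR-amplified and sequenced on an Illumina NextSeq500. The binding signal of each hexamer is its read frequency for a factor divided by its frequency for the tag-only sample.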
# [2] = biological target: T2, ELK1 (Homo sapiens, UniProt P19419 1-428); settings: protein: recombinant; tags: N-terminal GST; dsDNA, one strand shown
# T2 sequence: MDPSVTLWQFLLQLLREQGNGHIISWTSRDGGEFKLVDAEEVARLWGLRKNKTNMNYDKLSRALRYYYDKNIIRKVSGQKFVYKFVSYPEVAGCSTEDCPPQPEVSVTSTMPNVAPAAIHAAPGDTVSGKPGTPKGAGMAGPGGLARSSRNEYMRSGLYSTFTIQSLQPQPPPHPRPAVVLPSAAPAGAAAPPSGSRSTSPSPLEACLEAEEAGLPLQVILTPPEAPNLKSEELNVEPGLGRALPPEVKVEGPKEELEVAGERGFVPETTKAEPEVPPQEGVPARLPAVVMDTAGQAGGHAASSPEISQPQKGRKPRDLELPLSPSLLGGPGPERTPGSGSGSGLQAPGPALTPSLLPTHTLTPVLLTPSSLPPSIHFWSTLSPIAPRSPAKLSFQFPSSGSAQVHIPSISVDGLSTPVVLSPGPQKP
# Summary of the method: as §1
# [3] = biological target: T3, GABPA (Homo sapiens, UniProt Q06546 1-454); settings: protein: recombinant; tags: N-terminal GST; dsDNA, one strand shown
# T3 sequence: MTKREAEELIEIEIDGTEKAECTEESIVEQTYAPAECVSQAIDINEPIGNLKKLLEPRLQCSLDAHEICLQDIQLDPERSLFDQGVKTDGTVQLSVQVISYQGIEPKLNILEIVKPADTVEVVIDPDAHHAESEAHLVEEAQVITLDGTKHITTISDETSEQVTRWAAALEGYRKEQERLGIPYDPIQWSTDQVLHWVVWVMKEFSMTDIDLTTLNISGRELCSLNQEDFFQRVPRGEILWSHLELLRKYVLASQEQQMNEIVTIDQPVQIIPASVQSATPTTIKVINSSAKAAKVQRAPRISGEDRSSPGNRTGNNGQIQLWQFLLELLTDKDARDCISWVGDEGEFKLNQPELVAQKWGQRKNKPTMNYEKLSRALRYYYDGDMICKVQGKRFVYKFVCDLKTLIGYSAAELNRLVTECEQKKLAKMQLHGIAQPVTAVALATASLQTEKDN
# Summary of the method: as §1
# [4] = biological target: T4, ERG (Homo sapiens, UniProt P11308 1-479); settings: protein: recombinant; tags: N-terminal GST; dsDNA, one strand shown
# T4 sequence: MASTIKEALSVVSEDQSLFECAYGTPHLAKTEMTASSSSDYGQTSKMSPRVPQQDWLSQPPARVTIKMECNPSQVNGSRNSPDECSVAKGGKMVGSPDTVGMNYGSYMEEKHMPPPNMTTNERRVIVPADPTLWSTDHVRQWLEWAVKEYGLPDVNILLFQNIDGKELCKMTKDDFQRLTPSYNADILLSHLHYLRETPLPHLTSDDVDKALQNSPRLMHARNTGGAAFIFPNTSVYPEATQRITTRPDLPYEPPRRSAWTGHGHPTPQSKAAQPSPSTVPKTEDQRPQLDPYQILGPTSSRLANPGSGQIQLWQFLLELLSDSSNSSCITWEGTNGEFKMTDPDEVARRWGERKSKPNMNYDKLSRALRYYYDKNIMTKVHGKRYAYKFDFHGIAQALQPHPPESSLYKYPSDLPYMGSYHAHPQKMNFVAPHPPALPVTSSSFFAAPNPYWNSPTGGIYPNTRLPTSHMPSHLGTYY
# Summary of the method: as §1
# [5] = biological target: ELF1 (Homo sapiens, UniProt P32519 1-619); settings: protein: recombinant; tags: N-terminal GST; dsDNA, one strand shown
# ELF1, sequence (P32519 whole entry): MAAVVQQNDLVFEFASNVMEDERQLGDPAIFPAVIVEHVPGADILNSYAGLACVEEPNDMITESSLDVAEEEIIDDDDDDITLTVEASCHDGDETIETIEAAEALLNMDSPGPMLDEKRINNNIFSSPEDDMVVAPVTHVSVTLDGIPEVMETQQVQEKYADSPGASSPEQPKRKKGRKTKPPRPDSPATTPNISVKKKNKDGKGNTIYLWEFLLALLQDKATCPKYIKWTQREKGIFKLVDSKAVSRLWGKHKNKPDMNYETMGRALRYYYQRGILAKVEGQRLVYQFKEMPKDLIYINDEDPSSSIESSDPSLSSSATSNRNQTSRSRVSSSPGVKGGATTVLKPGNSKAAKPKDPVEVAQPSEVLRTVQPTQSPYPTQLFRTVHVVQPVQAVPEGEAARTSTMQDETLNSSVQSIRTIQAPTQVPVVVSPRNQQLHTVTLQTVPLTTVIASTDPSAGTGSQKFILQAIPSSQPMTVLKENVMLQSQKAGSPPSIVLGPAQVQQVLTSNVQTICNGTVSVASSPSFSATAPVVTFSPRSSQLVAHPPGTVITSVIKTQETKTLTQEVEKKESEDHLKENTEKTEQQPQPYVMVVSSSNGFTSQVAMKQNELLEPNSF
# Summary of the method: as §1
# [6] = biological target: T5, EHF (Homo sapiens, UniProt Q9NZC4 1-300); settings: protein: recombinant; tags: N-terminal GST; dsDNA, one strand shown
# T5 sequence: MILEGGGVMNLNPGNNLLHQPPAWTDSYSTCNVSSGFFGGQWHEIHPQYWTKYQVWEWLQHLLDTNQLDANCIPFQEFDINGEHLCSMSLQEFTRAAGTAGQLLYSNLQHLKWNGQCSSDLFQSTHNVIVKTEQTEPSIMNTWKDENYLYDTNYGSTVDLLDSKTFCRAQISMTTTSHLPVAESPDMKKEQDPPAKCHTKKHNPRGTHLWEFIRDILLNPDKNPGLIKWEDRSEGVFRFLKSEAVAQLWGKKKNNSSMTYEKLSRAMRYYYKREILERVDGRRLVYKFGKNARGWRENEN
# Summary of the method: as §1
# [7] = biological target: SPI1 (Homo sapiens, UniProt P17947 1-270); settings: protein: recombinant; tags: N-terminal GST; dsDNA, one strand shown
# Summary of the method: as §1
# [8] = biological target: SPIB (Homo sapiens, UniProt Q01892 1-262); settings: protein: recombinant; tags: N-terminal GST; dsDNA, one strand shown
# SPIB, sequence (Q01892 whole entry): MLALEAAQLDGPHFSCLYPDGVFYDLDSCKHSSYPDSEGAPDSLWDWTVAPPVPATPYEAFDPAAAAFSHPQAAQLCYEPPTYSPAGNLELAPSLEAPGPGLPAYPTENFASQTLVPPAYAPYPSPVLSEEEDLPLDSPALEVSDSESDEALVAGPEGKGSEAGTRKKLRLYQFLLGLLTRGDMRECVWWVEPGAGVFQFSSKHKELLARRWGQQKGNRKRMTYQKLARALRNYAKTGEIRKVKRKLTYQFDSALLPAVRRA
# Summary of the method: as §1
# [9] = biological target: T6, ELK3 (Homo sapiens, UniProt P41970 1-407); settings: protein: recombinant; tags: N-terminal GST; dsDNA, one strand shown
# T6 sequence: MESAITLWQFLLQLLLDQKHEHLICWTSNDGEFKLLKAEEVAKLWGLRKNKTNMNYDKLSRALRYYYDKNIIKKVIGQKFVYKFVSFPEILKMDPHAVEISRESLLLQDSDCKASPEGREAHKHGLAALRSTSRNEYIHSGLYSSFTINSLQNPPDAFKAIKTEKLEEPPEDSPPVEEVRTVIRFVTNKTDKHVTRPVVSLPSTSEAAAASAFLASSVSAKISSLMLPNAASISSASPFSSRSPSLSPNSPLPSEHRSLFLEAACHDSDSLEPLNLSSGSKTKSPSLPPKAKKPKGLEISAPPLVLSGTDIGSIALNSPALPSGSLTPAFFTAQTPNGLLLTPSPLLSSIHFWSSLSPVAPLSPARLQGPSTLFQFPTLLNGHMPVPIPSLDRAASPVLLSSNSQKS
# Summary of the method: as §1
# [10] = biological target: T7, FEV (Homo sapiens, UniProt Q99581 1-238); settings: protein: recombinant; tags: N-terminal GST; dsDNA, one strand shown
# T7 sequence: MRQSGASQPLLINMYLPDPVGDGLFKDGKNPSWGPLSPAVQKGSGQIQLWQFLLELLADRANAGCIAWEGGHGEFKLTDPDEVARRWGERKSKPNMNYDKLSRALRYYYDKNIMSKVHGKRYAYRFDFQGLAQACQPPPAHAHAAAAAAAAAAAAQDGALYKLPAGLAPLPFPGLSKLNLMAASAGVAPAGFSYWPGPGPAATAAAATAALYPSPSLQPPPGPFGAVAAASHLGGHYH
# Summary of the method: as §1
# [11] = biological target: ETV5 (Homo sapiens, UniProt P41161 1-510); settings: protein: recombinant; tags: N-terminal GST; dsDNA, one strand shown
# ETV5, sequence (P41161 whole entry): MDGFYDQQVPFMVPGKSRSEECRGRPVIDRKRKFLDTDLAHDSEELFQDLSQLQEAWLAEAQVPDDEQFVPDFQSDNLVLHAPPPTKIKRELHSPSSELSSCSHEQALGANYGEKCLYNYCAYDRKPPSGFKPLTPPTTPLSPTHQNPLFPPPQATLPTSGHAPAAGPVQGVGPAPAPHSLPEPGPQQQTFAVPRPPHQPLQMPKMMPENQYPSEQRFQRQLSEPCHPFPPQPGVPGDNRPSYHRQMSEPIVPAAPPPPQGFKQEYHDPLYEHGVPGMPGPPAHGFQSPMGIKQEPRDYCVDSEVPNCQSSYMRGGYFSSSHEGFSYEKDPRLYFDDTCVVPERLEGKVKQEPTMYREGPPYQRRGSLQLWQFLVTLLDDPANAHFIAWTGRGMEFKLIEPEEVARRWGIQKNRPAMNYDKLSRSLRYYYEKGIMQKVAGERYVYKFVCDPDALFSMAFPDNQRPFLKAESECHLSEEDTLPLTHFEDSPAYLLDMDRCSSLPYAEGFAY
# Summary of the method: as §1
# [12] = biological target: HSF1 (Homo sapiens, UniProt Q00613 1-529); settings: protein: recombinant; tags: N-terminal GST; chain copies: 3; dsDNA, one strand shown
# HSF1, sequence (Q00613 whole entry): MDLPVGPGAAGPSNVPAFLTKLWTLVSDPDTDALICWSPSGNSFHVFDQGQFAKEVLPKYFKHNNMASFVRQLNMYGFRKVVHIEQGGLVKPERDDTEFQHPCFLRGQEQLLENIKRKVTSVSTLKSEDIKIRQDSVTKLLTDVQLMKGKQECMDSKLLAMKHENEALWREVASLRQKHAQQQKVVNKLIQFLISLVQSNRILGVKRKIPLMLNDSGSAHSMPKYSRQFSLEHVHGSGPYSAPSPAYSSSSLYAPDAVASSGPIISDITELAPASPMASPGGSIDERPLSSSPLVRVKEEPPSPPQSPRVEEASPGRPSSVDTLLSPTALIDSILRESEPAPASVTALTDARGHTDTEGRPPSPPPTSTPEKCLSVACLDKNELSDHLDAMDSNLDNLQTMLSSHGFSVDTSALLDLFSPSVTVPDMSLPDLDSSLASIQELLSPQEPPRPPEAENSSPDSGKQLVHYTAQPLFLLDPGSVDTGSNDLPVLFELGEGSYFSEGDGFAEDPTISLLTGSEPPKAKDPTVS
# Summary of the method: as §1
# [13] = biological target: T8, SPIC (Homo sapiens, UniProt Q8N5J4 1-248); settings: protein: recombinant; tags: N-terminal GST; dsDNA, one strand shown
# T8 sequence: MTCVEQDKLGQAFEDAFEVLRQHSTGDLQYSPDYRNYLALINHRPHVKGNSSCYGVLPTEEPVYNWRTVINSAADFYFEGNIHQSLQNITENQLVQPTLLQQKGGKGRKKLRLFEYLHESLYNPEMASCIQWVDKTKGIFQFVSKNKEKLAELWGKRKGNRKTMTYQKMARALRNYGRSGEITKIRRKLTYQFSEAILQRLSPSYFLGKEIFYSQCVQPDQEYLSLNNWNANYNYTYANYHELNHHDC
# Summary of the method: as §1
# [14] = biological target: ELF4 (Homo sapiens, UniProt Q99607 1-663); settings: protein: recombinant; tags: N-terminal GST; dsDNA, one strand shown
# ELF4, sequence (Q99607 whole entry): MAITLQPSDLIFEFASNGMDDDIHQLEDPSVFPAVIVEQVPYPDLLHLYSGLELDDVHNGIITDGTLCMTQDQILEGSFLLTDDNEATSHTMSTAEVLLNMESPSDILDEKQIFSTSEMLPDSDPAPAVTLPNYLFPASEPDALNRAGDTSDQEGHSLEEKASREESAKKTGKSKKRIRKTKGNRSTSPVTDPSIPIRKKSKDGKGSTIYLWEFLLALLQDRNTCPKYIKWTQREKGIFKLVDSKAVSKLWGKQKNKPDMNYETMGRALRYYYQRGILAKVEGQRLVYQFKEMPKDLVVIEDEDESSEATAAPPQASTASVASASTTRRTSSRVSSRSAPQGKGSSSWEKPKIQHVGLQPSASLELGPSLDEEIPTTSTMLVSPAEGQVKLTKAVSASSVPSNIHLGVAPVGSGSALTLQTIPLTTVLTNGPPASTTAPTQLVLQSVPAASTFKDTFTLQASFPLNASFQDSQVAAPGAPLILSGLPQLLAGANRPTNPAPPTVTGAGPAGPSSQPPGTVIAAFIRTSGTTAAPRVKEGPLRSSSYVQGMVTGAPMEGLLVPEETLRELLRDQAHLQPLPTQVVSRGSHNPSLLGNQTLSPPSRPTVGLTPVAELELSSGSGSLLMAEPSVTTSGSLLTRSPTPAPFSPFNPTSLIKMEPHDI
# Summary of the method: as §1
# [15] = biological target: T9, ELK4 (Homo sapiens, UniProt P28324-2 1-405); settings: protein: recombinant; tags: N-terminal GST; dsDNA, one strand shown
# T9 sequence: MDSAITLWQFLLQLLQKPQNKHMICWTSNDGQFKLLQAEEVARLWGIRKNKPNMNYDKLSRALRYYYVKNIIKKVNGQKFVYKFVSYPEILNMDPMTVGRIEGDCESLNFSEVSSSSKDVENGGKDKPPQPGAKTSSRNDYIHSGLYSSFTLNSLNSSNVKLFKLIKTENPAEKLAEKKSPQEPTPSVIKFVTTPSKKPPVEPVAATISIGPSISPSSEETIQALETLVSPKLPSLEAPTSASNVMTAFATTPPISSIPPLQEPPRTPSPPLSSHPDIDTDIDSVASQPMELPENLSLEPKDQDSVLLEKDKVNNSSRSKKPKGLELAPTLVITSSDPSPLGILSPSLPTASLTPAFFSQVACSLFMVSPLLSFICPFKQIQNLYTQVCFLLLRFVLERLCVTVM
# Summary of the method: as §1
# [16] = biological target: T10, ETV2 (Homo sapiens, UniProt O00321 1-342); settings: protein: recombinant; tags: N-terminal GST; dsDNA, one strand shown
# T10 sequence: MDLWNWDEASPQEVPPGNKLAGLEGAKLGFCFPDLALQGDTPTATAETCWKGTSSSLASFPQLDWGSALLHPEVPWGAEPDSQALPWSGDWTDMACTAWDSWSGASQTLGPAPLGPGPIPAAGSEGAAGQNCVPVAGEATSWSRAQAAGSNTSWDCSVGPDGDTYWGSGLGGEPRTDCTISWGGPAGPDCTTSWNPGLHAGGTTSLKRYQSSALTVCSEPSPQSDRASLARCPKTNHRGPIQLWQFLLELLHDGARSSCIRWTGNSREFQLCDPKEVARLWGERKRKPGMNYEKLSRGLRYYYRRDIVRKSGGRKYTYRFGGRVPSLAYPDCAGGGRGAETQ
# Summary of the method: as §1
# [17] = biological target: T11, ELF3 (Homo sapiens, UniProt P78545 1-371); settings: protein: recombinant; tags: N-terminal GST; dsDNA, one strand shown
# T11 sequence: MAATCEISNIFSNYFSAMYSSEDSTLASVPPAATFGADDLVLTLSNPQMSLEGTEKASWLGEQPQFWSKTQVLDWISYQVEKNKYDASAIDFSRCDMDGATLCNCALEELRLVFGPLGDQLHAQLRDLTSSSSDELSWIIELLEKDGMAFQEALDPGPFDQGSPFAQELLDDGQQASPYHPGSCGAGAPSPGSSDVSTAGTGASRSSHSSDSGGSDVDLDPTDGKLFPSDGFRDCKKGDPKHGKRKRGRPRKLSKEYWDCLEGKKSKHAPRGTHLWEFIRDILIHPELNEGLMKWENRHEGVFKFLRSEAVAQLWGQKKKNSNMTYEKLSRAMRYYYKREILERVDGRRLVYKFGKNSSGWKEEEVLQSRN
# Summary of the method: as §1
# [18] = biological target: CRX (Homo sapiens, UniProt O43186 1-299); settings: protein: recombinant; tags: N-terminal GST; dsDNA, one strand shown
# CRX, sequence (O43186 whole entry): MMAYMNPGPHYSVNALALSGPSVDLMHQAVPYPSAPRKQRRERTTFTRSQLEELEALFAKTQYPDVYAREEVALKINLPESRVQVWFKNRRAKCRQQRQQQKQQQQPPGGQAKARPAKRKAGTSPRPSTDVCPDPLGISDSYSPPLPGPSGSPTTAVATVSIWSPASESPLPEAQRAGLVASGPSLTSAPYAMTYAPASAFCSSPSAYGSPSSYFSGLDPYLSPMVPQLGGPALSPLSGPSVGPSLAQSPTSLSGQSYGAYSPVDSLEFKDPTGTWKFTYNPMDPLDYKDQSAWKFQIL
# Summary of the method: as §1
# [19] = biological target: ETV1 (Homo sapiens, UniProt P50549 1-477); settings: protein: recombinant; tags: N-terminal GST; dsDNA, one strand shown
# ETV1, sequence (P50549 whole entry): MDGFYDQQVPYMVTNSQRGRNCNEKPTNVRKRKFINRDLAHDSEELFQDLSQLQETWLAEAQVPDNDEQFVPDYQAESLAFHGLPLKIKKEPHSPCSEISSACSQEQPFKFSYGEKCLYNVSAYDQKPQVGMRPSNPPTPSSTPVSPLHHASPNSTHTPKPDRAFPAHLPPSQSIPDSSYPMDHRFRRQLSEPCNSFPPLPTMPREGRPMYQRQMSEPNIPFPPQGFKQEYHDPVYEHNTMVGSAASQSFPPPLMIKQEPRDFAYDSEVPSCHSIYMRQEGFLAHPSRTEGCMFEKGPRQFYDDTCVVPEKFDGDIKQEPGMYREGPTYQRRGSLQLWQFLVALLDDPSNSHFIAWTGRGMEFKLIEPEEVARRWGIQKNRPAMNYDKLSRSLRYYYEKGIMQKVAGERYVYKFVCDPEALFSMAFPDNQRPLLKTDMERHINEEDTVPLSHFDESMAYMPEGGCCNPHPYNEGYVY
# Summary of the method: as §1
sequence,measurement,setting,value
CTCTCA,binding signal,[1],"1.49 fold enrichment (6-mer frequency, TF over GST control)"
same,binding signal,[2],"1.47 fold enrichment (6-mer frequency, TF over GST control)"
same,binding signal,[3],"1.52 fold enrichment (6-mer frequency, TF over GST control)"
same,binding signal,[4],"1.36 fold enrichment (6-mer frequency, TF over GST control)"
same,binding signal,[5],"1.38 fold enrichment (6-mer frequency, TF over GST control)"
same,binding signal,[6],"1.36 fold enrichment (6-mer frequency, TF over GST control)"
same,binding signal,[7],"1.38 fold enrichment (6-mer frequency, TF over GST control)"
same,binding signal,[8],"1.44 fold enrichment (6-mer frequency, TF over GST control)"
same,binding signal,[9],"1.57 fold enrichment (6-mer frequency, TF over GST control)"
same,binding signal,[10],"1.44 fold enrichment (6-mer frequency, TF over GST control)"
same,binding signal,[11],"1.35 fold enrichment (6-mer frequency, TF over GST control)"
same,binding signal,[12],"1.2 fold enrichment (6-mer frequency, TF over GST control)"
same,binding signal,[13],"1.21 fold enrichment (6-mer frequency, TF over GST control)"
same,binding signal,[14],"1.42 fold enrichment (6-mer frequency, TF over GST control)"
same,binding signal,[15],"1.45 fold enrichment (6-mer frequency, TF over GST control)"
same,binding signal,[16],"1.33 fold enrichment (6-mer frequency, TF over GST control)"
same,binding signal,[17],"1.47 fold enrichment (6-mer frequency, TF over GST control)"
same,binding signal,[18],"1.24 fold enrichment (6-mer frequency, TF over GST control)"
same,binding signal,[19],"1.51 fold enrichment (6-mer frequency, TF over GST control)"
